Measured values taken from PubChem BioAssay (NCI).
Compounds without any hit were thinned out: in the full panel of roughly 79,000, 15% have a hit. Calls of active or inactive are those of the source. Cut-off read from the data, not from the text of the source: active = growth inhibition above about 70%; inactive = the rest.

Assays:
[1] = NCI Yeast Anticancer Drug Screen. Data for the mec2-1 strain (AID 157); conditions: S. cerevisiae mec2-1 strain, stronger effect = higher value
How it was run: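 Mutant yeast (mec2-1) grown with compound; growth inhibition relative to vehicle control reported.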

[2] = NCI Yeast Anticancer Drug Screen. Data for the rad14 strain (AID 159);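 note: 0% = growth of vehicle-treated control cultures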; conditions: S. cerevisiae rad14 strain growth inhibition, stronger effect = higher value
How it was run: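 Compound-treated yeast with a defined DNA-repair lesion; growth inhibition normalised to vehicle-treated cultures.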

[3] = NCI Yeast Anticancer Drug Screen. Data for the sgs1 mgt1 strain (AID 161);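 note: 0% = growth of cultures given vehicle only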; conditions: S. cerevisiae sgs1 mgt1 strain, stronger effect = higher value
How it was run: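 Compounds are added to genetically altered yeast, and growth is compared with cultures given vehicle alone to give percent inhibition.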

[4] = NCI Yeast Anticancer Drug Screen. Data for the CLN2oe strain (AID 163);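 note: 0% = growth of vehicle-only control cultures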; conditions: S. cerevisiae CLN2oe strain, stronger effect = higher value
How it was run: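 Compounds are applied to yeast harbouring a defined cell-cycle control change; reduced growth compared with vehicle-treated controls gives the value.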

[5] = NCI Yeast Anticancer Drug Screen. Data for the bub3 strain (AID 167); conditions: S. cerevisiae bub3 mutant strain, stronger effect = higher value
How it was run: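 Growth of a checkpoint-deficient yeast mutant is measured after compound exposure. Values represent inhibition relative to vehicle.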

[6] = NCI Yeast Anticancer Drug Screen. Data for the wt2 strain (AID 169);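 note: 0% = growth of vehicle-treated yeast cultures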; conditions: S. cerevisiae wt2 strain growth inhibition, stronger effect = higher value
How it was run: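 Against vehicle-treated controls, the growth of yeast exposed to each compound was compared, and the inhibition was recorded.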

[7] = NCI Yeast Anticancer Drug Screen. Data for the mlh1 strain (AID 171);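 note: 0% = growth of vehicle-treated control cultures of the same strain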; conditions: S. cerevisiae mlh1 strain growth inhibition, stronger effect = higher value
How it was run: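 Measured: yeast growth. Reference: vehicle-treated controls. Organism: strain with a defined alteration affecting DNA damage repair or cell cycle control, treated with compound.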

[8] = NCI Yeast Anticancer Drug Screen. Data for the sgs1 strain (AID 173);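 note: 0% = growth of vehicle-only control cultures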; conditions: S. cerevisiae sgs1 mutant, stronger effect = higher value
How it was run: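 Each compound was added to cultures of the altered yeast strain. Growth was recorded, and inhibition was derived by comparison with vehicle controls.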

[9] = NCI Yeast Anticancer Drug Screen. Data for the mlh1 rad18 strain (AID 175); conditions: S. cerevisiae mlh1 rad18 strain growth inhibition, stronger effect = higher value
How it was run: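 Genetically defined yeast (DNA repair-deficient) exposed to compounds; growth inhibition determined relative to vehicle.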

[10] = NCI Yeast Anticancer Drug Screen. Data for the rad18 strain (AID 177); conditions: S. cerevisiae rad18 mutant growth inhibition, stronger effect = higher value
How it was run: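 Vehicle-treated cultures served as the baseline for scoring compound-induced growth inhibition in DNA-repair-mutant yeast.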

[11] = NCI Yeast Anticancer Drug Screen. Data for the rad52 strain (AID 147);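 note: 0% = growth of vehicle-treated control cultures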; conditions: S. cerevisiae rad52 mutant growth inhibition, stronger effect = higher value
How it was run: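 The repair-mutant yeast strain was incubated with compounds, then growth was read and inhibition derived relative to vehicle.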

[12] = NCI Yeast Anticancer Drug Screen. Data for the wt1 strain (AID 149);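 note: 0% = growth of vehicle-treated wt1 cultures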; conditions: S. cerevisiae wt1 strain (SPY 50644) growth inhibition, stronger effect = higher value
How it was run: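 Readout: yeast growth inhibition, normalised to vehicle controls, in the wt1 strain exposed to test compounds.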

[13] = NCI Yeast Anticancer Drug Screen. Data for the rad50EPP+ strain (AID 151);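 note: 0% = growth of vehicle-treated control cultures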; conditions: S. cerevisiae rad50 mutant strain, stronger effect = higher value
How it was run: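 Vehicle-normalised growth inhibition; rad50EPP+ yeast strain, altered in DNA damage repair, compound-treated.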

[14] = NCI Yeast Anticancer Drug Screen. Data for the mgt1 strain (AID 153); conditions: S. cerevisiae mgt1 mutant growth inhibition, stronger effect = higher value
How it was run: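 Vehicle-normalized growth inhibition is determined in mgt1 yeast, a strain selected for a defined alteration in DNA repair or cell cycle control.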

[15] = NCI Yeast Anticancer Drug Screen. Data for the rad50 strain (AID 155);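 note: 0% = growth of vehicle-only cultures of the same strain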; conditions: S. cerevisiae rad50 strain growth inhibition, stronger effect = higher value
How it was run: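 Compounds were tested on a yeast strain with an engineered DNA damage repair alteration; the reported value is growth inhibition normalised to vehicle treatment.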

[16] = NCI Yeast Anticancer Drug Screen. Data for the cln2 rad14 strain (AID 165);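 note: 0% = growth equal to vehicle treated cultures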; conditions: S. cerevisiae cln2 rad14 strain, stronger effect = higher value
How it was run: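 Readout is yeast growth inhibition versus vehicle-treated controls, using a strain with cln2 and rad14 alterations exposed to compound.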

[17] = at 5.0 µM (retest, dose inferred, filed as 0.5)
[18] = at 50.0 µM (retest, dose inferred, filed as 5.0)

Measured: growth inhibition

CCCC(O)C1CC(C(C)C)CCC1C (stereo not given)
active: [1]; at 50.0 µM 75.5% | [1]; at 100.0 µM 96% | [2]; at 100.0 µM 99% | [5]; at 50.0 µM 92.3% | [5]; at 100.0 µM 98% | [6]; at 100.0 µM 74% | [7]; at 100.0 µM 95% | [8]; at 100.0 µM 94% | [10]; at 100.0 µM 92%
inactive: [1]; [17] 0% | [1]; at 11.0 µM 5% | [1]; at 33.0 µM 9% | [1]; [18] 52% | [2]; at 1.2 µM -1% | [2]; at 3.7 µM 0% | [2]; at 11.0 µM 4% | [2]; at 33.0 µM 17% | [3]; [17] -11% | [3]; [18] 33% | [3]; at 50.0 µM 24.8% | [4]; at 1.2 µM -3% | [4]; at 3.7 µM -3% | [4]; at 11.0 µM 5% | [4]; at 33.0 µM 4% | [4]; at 100.0 µM 12% | [5]; at 1.2 µM -3% | [5]; at 3.7 µM -2% | [5]; [17] -2% | [5]; at 11.0 µM -3% | [5]; at 33.0 µM 1% | [5]; [18] 10% | [6]; at 1.2 µM -1% | [6]; at 3.7 µM 6% | [6]; at 11.0 µM 0% | [6]; at 33.0 µM 4% | [7]; at 1.2 µM -2% | [7]; at 3.7 µM 0% | [7]; at 11.0 µM 3% | [7]; at 33.0 µM 9% | [8]; at 1.2 µM -2% | [8]; at 3.7 µM -1% | [8]; at 11.0 µM 4% | [8]; at 33.0 µM 15% | [9]; [17] -1% | [9]; [18] 11% | [9]; at 50.0 µM 55.9% | [10]; at 1.2 µM 0% | [10]; at 3.7 µM 1% | [10]; at 11.0 µM 2% | [10]; at 33.0 µM 9%

N#CC(C#N)=NNc1ccc(S(=O)(=O)O)cc1
active: [15]; [17] 85% | [15]; [18] 99% | [1]; [17] 93% | [1]; [18] 99% | [9]; [18] 100%
inactive: [11]; at 1.2 µM -6% | [11]; at 3.7 µM 3% | [11]; at 11.0 µM 4% | [11]; at 33.0 µM 14% | [11]; at 100.0 µM 4% | [12]; at 1.2 µM -19% | [12]; at 3.7 µM -18% | [12]; at 11.0 µM -19% | [12]; at 33.0 µM -14% | [12]; at 100.0 µM -3% | [13]; at 1.2 µM 2% | [13]; at 3.7 µM 2% | [13]; at 11.0 µM 19% | [13]; at 33.0 µM -4% | [13]; at 100.0 µM 9% | [14]; at 1.2 µM 3% | [14]; at 3.7 µM 1% | [14]; at 11.0 µM -3% | [14]; at 33.0 µM 7% | [14]; at 100.0 µM 9% | [15]; at 1.2 µM -20% | [15]; at 3.7 µM -27% | [15]; at 11.0 µM -25% | [15]; at 33.0 µM -26% | [15]; at 50.0 µM 19.3% | [15]; at 100.0 µM -9% | [1]; at 1.2 µM -20% | [1]; at 3.7 µM -22% | [1]; at 11.0 µM -29% | [1]; at 33.0 µM -24% | [1]; at 50.0 µM 17.7% | [1]; at 100.0 µM -28% | [2]; at 1.2 µM 11% | [2]; at 3.7 µM 13% | [2]; at 11.0 µM 3% | [2]; at 33.0 µM 2% | [2]; at 100.0 µM 23% | [3]; [17] -2% | [3]; [18] 32% | [3]; at 50.0 µM 22.8% | [4]; at 1.2 µM -17% | [4]; at 3.7 µM -12% | [4]; at 11.0 µM -11% | [4]; at 33.0 µM -19% | [4]; at 100.0 µM -24% | [5]; at 1.2 µM -30% | [5]; at 3.7 µM -29% | [5]; [17] 17% | [5]; at 11.0 µM -30% | [5]; at 33.0 µM -29% | [5]; [18] 28% | [5]; at 50.0 µM 24.1% | [5]; at 100.0 µM -26% | [6]; at 1.2 µM -15% | [6]; at 3.7 µM -18% | [6]; at 11.0 µM -6% | [6]; at 33.0 µM -17% | [6]; at 100.0 µM -7% | [7]; at 1.2 µM 3% | [7]; at 3.7 µM 5% | [7]; at 11.0 µM 5% | [7]; at 33.0 µM 11% | [7]; at 100.0 µM 41% | [8]; at 1.2 µM -8% | [8]; at 3.7 µM -9% | [8]; at 11.0 µM -7% | [8]; at 33.0 µM 10% | [8]; at 100.0 µM 11% | [9]; [17] 63% | [9]; at 50.0 µM 20.6% | [10]; at 1.2 µM 2% | [10]; at 3.7 µM -6% | [10]; at 11.0 µM 5% | [10]; at 33.0 µM 1% | [10]; at 100.0 µM 2%

CCCCCCSc1ncnc2[nH]ncc12
inactive: [11]; at 1.2 µM -2% | [11]; at 3.7 µM -1% | [11]; at 11.0 µM 0% | [11]; at 33.0 µM -1% | [11]; at 100.0 µM -1% | [12]; at 1.2 µM -1% | [12]; at 3.7 µM -2% | [12]; at 11.0 µM -3% | [12]; at 33.0 µM -63% | [12]; at 100.0 µM -5% | [13]; at 1.2 µM -2% | [13]; at 3.7 µM 2% | [13]; at 11.0 µM 10% | [13]; at 33.0 µM 22% | [13]; at 100.0 µM 12% | [14]; at 1.2 µM -2% | [14]; at 3.7 µM -1% | [14]; at 11.0 µM -2% | [14]; at 33.0 µM -3% | [14]; at 100.0 µM -4% | [15]; at 1.2 µM 2% | [15]; at 3.7 µM 4% | [15]; [17] -1% | [15]; at 11.0 µM 34% | [15]; at 33.0 µM 4% | [15]; [18] 5% | [15]; at 100.0 µM 5% | [1]; at 1.2 µM -3% | [1]; at 3.7 µM -2% | [1]; [17] 0% | [1]; at 11.0 µM 0% | [1]; at 33.0 µM 0% | [1]; [18] 6% | [1]; at 100.0 µM 0% | [2]; at 1.2 µM -2% | [2]; at 3.7 µM 1% | [2]; at 11.0 µM 1% | [2]; at 33.0 µM 5% | [2]; at 100.0 µM 5% | [3]; [17] -2% | [3]; [18] 0% | [4]; at 1.2 µM -7% | [4]; at 3.7 µM -8% | [4]; at 11.0 µM 3% | [4]; at 33.0 µM -4% | [4]; at 100.0 µM -4% | [16]; [17] -5% | [16]; [18] 6% | [16]; at 50.0 µM 18.9% | [6]; at 1.2 µM -3% | [6]; at 3.7 µM 6% | [6]; at 11.0 µM -3% | [6]; at 33.0 µM -3% | [6]; at 100.0 µM -3% | [7]; at 1.2 µM -1% | [7]; at 3.7 µM -1% | [7]; at 11.0 µM -2% | [7]; at 33.0 µM -2% | [7]; at 100.0 µM -3% | [8]; at 1.2 µM -3% | [8]; at 3.7 µM -3% | [8]; at 11.0 µM 0% | [8]; at 33.0 µM 1% | [8]; at 100.0 µM 3% | [9]; [17] -1% | [9]; [18] 4%
active: [15]; at 50.0 µM 79.4% | [1]; at 50.0 µM 76.5% | [3]; at 50.0 µM 72.1% | [9]; at 50.0 µM 80.8%
